Values without a mark were called inactive.

In the assay the test system is Vero E6 infected with SARS-CoV-2. The assay can be described thus: SARS-CoV-2 infection rate relative to infected DMSO; higher = more infection, active = 60 or less. Particulars: 24 h.
For `CC/C=C(\C(=O)N[C@@H]1C(=O)N2C(C(=O)OCOC(=O)C(C)(C)C)=C(COC(N)=O)CS[C@H]12)c1csc(N)n1` [cefcapene-pivoxil] (10 µM), the SARS-CoV-2 infection rate is 114%.
The result for `CC(C)(O)C(=O)N1CCN(c2ccc(C(F)(F)F)c(C3=C(c4c[nH]c5ccccc45)C(=O)NC3=O)c2)CC1` (0.833333 µM) reads 108%.
The result for `CC1=C(CC(=O)O)c2cc(F)ccc2/C1=C\c1ccc([S+](C)[O-])cc1` (centres undefined) [sulindac] (10 µM) reads 104%; that for `COc1cc2c(cc1OC)-c1c/c(=N\c3c(C)cc(C)cc3C)n(C)c(=O)n1CC2` [trequinsin] (10 µM), 87.5%; that for `Cc1noc(C)c1-c1ccc(-c2cc(C(N)=O)c(NC(N)=O)s2)c(O[C@H]2CCNC2)c1` (10 µM), 104%.
As for `CCc1ccc(C(=O)C(C)CN2CCCCC2)cc1` (centres undefined) [eperisone] (10 µM), the figure is 80%; as for `CNCc1cc(-c2ccccc2F)n(S(=O)(=O)c2cccnc2)c1` [vonoprazan] (10 µM), 114%.
Turning to `Cc1ccc(S(=O)(=O)Cc2nc(-c3ccc(C(=O)NCc4cccnc4)cc3)oc2C)cc1` (0.833333 µM), the SARS-CoV-2 infection rate was 93%.
The result for `CC(C)[C@H](O)C(=O)N[C@@H](C)C(=O)N[C@@H]1C(=O)N(C)CCc2ccccc21` [semagacestat] (10 µM) reads 120%; that for `O=C1c2ccccc2CCC1CNCCc1ccc(O)cc1` (centres undefined) (10 µM), 106%.
The result for `CC(C)n1c(=O)n(C(=O)N[C@H]2C[C@H]3CC[C@@H](C2)N3C)c2ccccc21` (10 µM) reads 106%; that for `C=CCNC1=C2C[C@@H](C)C[C@H](OC)[C@H](O)[C@@H](C)/C=C(\C)[C@H](OC(N)=O)[C@@H](OC)/C=C\C=C(/C)C(=O)NC(=CC1=O)C2=O` [tanespimycin] (10 µM), 114%; that for `CN(C)c1nc(N(C)C)nc(N(C)C)n1` [altretamine] (10 µM), 114%.
The result for `c1cn2cc(-c3ccc4cn[nH]c4c3)nc(Nc3ccc(N4CCOCC4)cc3)c2n1` (10 µM) reads 104%.
Take `CCc1cnc(N2CCC(c3nc(COc4ccc(-n5cnnn5)cc4)cs3)CC2)nc1` (10 µM): the SARS-CoV-2 infection rate is 97%.
The result for `Cc1cc(O)c(-c2ccc([C@@H](C)CN)cc2)c2c1[nH]c(=O)c1sccc12` (0.833333 µM) reads 95%; that for `CN(C)CC/C=C1/c2ccccc2Sc2ccc(Cl)cc21` [chlorprothixene] (10 µM), 68.5%.
As for `CC1(C)CCC[C@]2(C)[C@H]3CC(=O)O[C@]3(C)CC[C@@H]12` [Sclareolide (Norambreinolide)] (10 µM), the SARS-CoV-2 infection rate is 106%.
The result for `CCCc1c2oc(C(=O)O)cc(=O)c2cc2c(=O)cc(C(=O)O)n(CC)c12` [nedocromil] (10 µM) reads 110%; that for `CC[N+](CC)(CCNC(=O)C(=O)NCC[N+](CC)(CC)Cc1ccccc1Cl)Cc1ccccc1Cl` [ambenonium] (10 µM), 106%; that for `C[C@@H]1COCCN1c1cc(=O)n2c(n1)N(Cc1cncc(Cl)c1)[C@H](C(F)(F)F)CC2` (0.833333 µM), 70%.
As for `CCN1CCCC1CNC(=O)c1cc(S(=O)(=O)CC)c(N)cc1OC` (centres undefined) [amisulpride] (10 µM), the figure is 105%; as for `CCCCn1c(-c2ccccc2)nc(-c2ccccc2)c1CN(Cc1ccc2c(c1)OCO2)Cc1ccc2c(c1)OCO2` (10 µM), 99.5%.
In the case of `CN(CCOc1ccc(C[C@H](Nc2ccccc2C(=O)c2ccccc2)C(=O)O)cc1)c1ccccn1` (10 µM), the SARS-CoV-2 infection rate is 70%.
As to `O=C(O)c1ccccc1Nc1cccc(C(F)(F)F)c1` [flufenamic-acid] (10 µM), the SARS-CoV-2 infection rate is 99.5%.
The result for `CC(C)CCC[C@@H](C)[C@H]1CC[C@H]2[C@@H]3CCC4=CC(=NO)CC[C@]4(C)[C@H]3CC[C@]12C` [olesoxime] (10 µM) reads 106%; that for `CC(C(=O)O)c1ccc(CC2CCCC2=O)cc1` (centres undefined) [loxoprofen] (10 µM), 108%.
The result for `Oc1ccc2ccccc2c1` [beta-naphthol] (10 µM) reads 111%; that for `C[C@H](CCC(=O)O)[C@H]1CC[C@H]2[C@@H]3[C@H](O)C[C@@H]4C[C@H](O)CC[C@]4(C)[C@H]3C[C@H](O)[C@]12C` [cholic-acid] (10 µM), 110%.

Values taken from the supplement of paper PMC13380429.
